Molecules are shown by their SMILES. Compounds without any hit were thinned out: in the full panel of roughly 83,000, 20% have a hit.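 Percent growth is the endpoint: 0 to 100 indicates growth inhibition (40 means 60% inhibition), 0 means no net growth, and negative values indicate cell death.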 Active and inactive are the calls of the source. The calls were made as follows: active = growth percent below 10; inactive = the rest.

The test deals with MDA-MB-468 breast. The test is described as follows: NCI-60 one-dose screen, 48 h (100 = growth as untreated, 0 = no growth, -100 = all killed). To be noted: 10 µM unless noted.
In the case of `CC1=CC2c3oc(-c4ccccc4)c(C(=O)c4ccccc4)c3CNC2C=C1` (centres undefined), the growth is 97.7% (inactive).

Regarding `C[C@]12CCc3nc(Nc4cccc(O)c4)sc3C1=CC[C@@H]1[C@@H]2CC[C@]2(C)/C(=N\NC(N)=S)CC[C@@H]12`, the growth was -32.7% (active).

Regarding `COc1ccc(C2C(C#N)=C(N)Oc3c2sc2c(C)cccc32)cc1` (centres undefined), the growth was 8.47% (active).

For the molecule `Cc1ccc(S(=O)(=O)Oc2ccc(Br)cc2Br)cc1`, the growth is 23.7% (inactive).

`O=C(/C=C/c1ccc(O)c(O)c1)N1CCN(c2ccc(Cl)cc2)CC1`: the growth was 39.7% (inactive).

For `CN1c2ccccc2Sc2cc(/C=N/Nc3ccnc4cc(Cl)ccc34)ccc21`, the growth is 52.7% (inactive).

For `CN1CCN(c2ccc(NC(=O)c3cncnc3Nc3ccc(OCc4cccc(F)c4)c(Cl)c3)cc2)CC1`, the growth is 71.8% (inactive).

For the molecule `Cn1cc(-c2cc3ncnc(Nc4ccc(CC(=O)Nc5cc(C(C)(C)C)nn5C)cc4)c3s2)cn1`, the growth is 33.8% (inactive).

For the molecule `c1ccc(Cc2ccccc2)cc1`, the growth was 92.9% (inactive).

`C=C1C(=O)O[C@H]2[C@H]1CC/C(CNC(=O)/C=C/c1ccccc1F)=C\CC[C@@]1(C)O[C@@H]21`: the growth is -45.5% (active).

On to `CCCCN(CC)CC(CC)Nc1cc(OC)cc2cccnc12` (centres undefined), for which the growth was 119% (inactive).

Regarding `COC(=O)CCC1=C(C)C2=NC1=CC1=NC(=CC3=NC(=Cc4[nH]c(/c(=C(/C)O)c4C)=C2)C(C(C)=O)=C3C)C(C)=C1CCC(=O)OC`, the growth is 108% (inactive).

Regarding `C1CCc2onc(-c3noc4c3CCCCC4)c2CC1`, the growth is 108% (inactive).

In the case of `Fc1cc2[nH]ncc2c2c3c(c(-c4cn[nH]c4C(F)(F)F)nc12)CCCC3`, the growth is -20.3% (active).

For the origin of these results see PubChem BioAssay (NCI).
